# Test system: THRa homodimer (NR concentration 90 nM)
# Experiment: PBM binding z-score (relative to random genomic background probes); higher = stronger binding; sequences stand for … in GC…GCGATTGACAGCGTAGAATGAAGG
# Procedure, shortened: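 Ligand-free nuclear receptor dimers were applied to custom Agilent 4×180K protein-binding microarrays whose double-stranded probes carried direct-repeat seeds, single-nucleotide variants, half-site ablations and random human genomic background sequences in 34-nt variable regions. Incubation lasted 1 h. Binding z-scores were computed against the random background probes from regression-normalized fluorescence.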
row,Sequence,PBM binding z-score
1,CAAACTAGGTCAGAACAGGACAGTGAAGGATGAT,0.447
2,TCTAGTAGATCAACAGGAGGTTAAGAAAGATCGA,-0.505
3,TCATATAGATAAAAGGTGAAAGTCGGTGTGGTAA,0.0496
4,TCTCGGTGGACACGAAAGGTCAGAGCTCGACATC,0.543
5,CCTAGCAGGCCAGGGTCTCTCAAGCATTTCGCTT,-0.611
6,TTACCAAGGTGAGCTGAGGTCGTTGAACCAACTC,2.02
7,ATCGAAAGGTCGAGGTGATTATAGAGAAAGGGAA,0.338
8,CGTCCAAGGTCAAAGGTCGGTGAAGAGATGACGG,2.17
9,AGAATGATGTTATACGTAGATCAGGGAAGAAAGT,-0.533
10,ATTCCAAGGTGATCGTGAGGTCGTTGATACTAAC,2.95
11,TCTAGCAGGCCACAGGGTCACTCAAGAGGTACGG,1.16
12,TGTCAAAGTTCAAAGGAAACGTAAGTATCCACAC,-0.452
13,GGAACGATGGCATTCGAGTTGATAGCATGGCGAT,-0.974
14,CTCGAAAGGTCGTGCTCAGGTGAGTATTCCAAAC,1.31
15,TCTCGGAGGACACGAAGGTCAGAGGTTTCCAGAG,1.17
16,ATATGTAGCTTATCGGGTCATTCAGTTTGCGCAT,2.6
17,CCGACTGGGGCACAAAGGTTACCATACCATCCGG,0.0239
18,GGAACGAGGGGAAAGTTGATAGCATCTGTCGACG,-0.259
19,CGAACTAGGTGATCCAGGACAGTGAATACATTGA,0.934
20,TCATATAGGTAAACGGTGAAAGTCGGTGTGGTAA,0.00294
21,CCGACTGGGGCAGAAAGGTTGCCATACCATCCGG,-0.642
22,ATAGGTAGGTTAGCTGGGGTCATTCAGACTAGGC,3.51

# Reference: the supplement of paper PMC6555819
